C diff growth = C. difficile growth inhibition; Clostridium difficile clinical isolate growth, OD600, 24 h; stronger effect = lower value; growth activity, negative = inhibition, % at 16 µg/mL (by protocol); 0.25% of 86,000 active;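 active means mean growth activity at or below -80% and every replicate also at or below -80%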;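 further: 0% = DMSO wells and -100% = levofloxacin 16 µg/mL wells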
* = called active by the depositor; ! = repeats disagree. The sample as a whole holds a higher share of hits than the screen did.

SMILES	C diff growth
C[C@@H]1CCCCO[C@@H](CN(C)S(=O)(=O)c2cn(C)cn2)[C@@H](C)CN([C@@H](C)CO)C(=O)c2cc(NC(=O)CCC(F)(F)F)ccc2O1	6.2
C[C@H]1CN([C@@H](C)CO)C(=O)c2cccc(NC(=O)Nc3ccccc3)c2O[C@@H]1CN(C)Cc1ccc(-c2ccccc2)cc1	-0.4
CN1C(=O)c2cc(NC(=O)C3CCCC3)ccc2OC[C@H]2O[C@H](CC(=O)Nc3ccccc3)CC[C@H]21	1.5
COc1ccc(NC(=O)N2CC[C@@H]3[C@H]2c2cc(-c4ccc(F)cc4)ccc2N(C)[C@H]3CO)cc1	46.1
C[C@@H]1CCCCO[C@H](CN(C)CC2CCCCC2)[C@H](C)CN([C@H](C)CO)C(=O)c2cc(NC(=O)Nc3ccc(C(F)(F)F)cc3)ccc2O1	-102.7*
CN(C)CC(=O)N[C@H]1CC[C@H](CCNC(=O)Nc2ccc(C(F)(F)F)cc2)O[C@H]1CO	-94.2*
O=C(NCC[C@H]1CC[C@H](NC(=O)C2CC2)[C@@H](CO)O1)Nc1ccc(Cl)cc1	-0.8
CCC(=O)N(C)C[C@H]1Oc2cc(C#CCC3CCCC3)ccc2S(=O)(=O)N([C@@H](C)CO)C[C@@H]1C	6.8
CO[C@@H]1CN(C)C(=O)c2cc(NC(=O)Nc3ccc(Cl)cc3)ccc2OC[C@@H](C)NC[C@@H]1C	-2.1
Cc1ccc(S(=O)(=O)Nc2ccc3c(c2)C(=O)N([C@H](C)CO)C[C@@H](C)[C@@H](CN(C)CC2CCCCC2)O3)cc1	-6.7
COc1ccccc1C#Cc1ccc2c(c1)[C@H]1[C@H](CCN1C(=O)c1ccncc1)[C@H](CO)N2	-99.9*
O=C(C[C@@H]1C=C[C@@H](NC(=O)c2ccc3c(c2)OCO3)[C@@H](CO)O1)NCc1ccc(Oc2ccccc2)cc1	-5.4
COc1ccc(C#Cc2ccc([C@H]3[C@@H](CO)N4CCCCN(C(=O)Nc5cccc(F)c5)C[C@H]34)cc2)cc1	-88.5*
COc1ccc2c3c([nH]c2c1)[C@H](CO)NCC31CCN(C(=O)Nc2ccc3c(c2)OCO3)CC1	1.8
CCCN(C)C[C@H]1OCCCC[C@@H](C)Oc2ccc(NC(=O)Nc3ccc(C(F)(F)F)cc3)cc2C(=O)N([C@H](C)CO)C[C@H]1C	-108.3*
O=C(C[C@H]1CC[C@H]2[C@@H](COC[C@@H](O)CN2Cc2ccc(C(F)(F)F)cc2)O1)NCCc1ccccc1	3.2
COc1ccc2c3c([nH]c2c1)[C@H](CO)N(C(=O)Nc1cccc(F)c1)CC31CN(S(=O)(=O)c2ccccc2)C1	29.7
CCC(=O)N[C@H]1CC[C@@H](CCNC(=O)Nc2ccc(F)cc2)O[C@@H]1CO	6.7
COc1ccc(NC(=O)N[C@@H]2CC[C@H](CCNC(=O)CN3CCOCC3)O[C@H]2CO)cc1	3.3
O=C(C[C@@H]1CC[C@@H]2[C@H](COC[C@@H](O)CN2C(=O)Nc2ccc(Cl)cc2)O1)NCC1CCCCC1	31.9
C[C@@H]1CCCCO[C@@H](CN(C)CC2CCCCC2)[C@H](C)CN([C@H](C)CO)C(=O)c2cc(NC(=O)Nc3ccc(C(F)(F)F)cc3)ccc2O1	-103.6*
CCCN(C)C[C@H]1OCCCC[C@H](C)Oc2ccc(NC(=O)Nc3ccc(C(F)(F)F)cc3)cc2C(=O)N([C@@H](C)CO)C[C@H]1C	-31.4
C[C@@H]1CCCCO[C@H](CN(C)CC2CC2)[C@H](C)CN([C@H](C)CO)C(=O)c2cc(NC(=O)Nc3ccc(C(F)(F)F)cc3)ccc2O1	5.7
Cc1cccc(-c2ccc(C3[C@@H]4CN(Cc5ccccc5F)C[C@H]3N4)cc2)c1 (stereo partly specified)	-97.9*
O=C(NCC[C@H]1CC[C@@H](NC(=O)C2CCCC2)[C@@H](CO)O1)Nc1ccc(Cl)cc1	-0.8
SMILES	C diff growth
C[C@H](CO)N1C[C@H](C)[C@H](CN(C)C(=O)Cc2ccccc2)Oc2cc(C3=CCCCC3)ccc2S1(=O)=O	6.7
O=C(Nc1ccc(C(F)(F)F)cc1)N[C@H]1CC[C@@H](CCNC(=O)c2ccccc2F)O[C@@H]1CO	0.6
O=C(C[C@H]1C[C@@H]2c3cc(NS(=O)(=O)c4ccc(F)cc4)ccc3O[C@@H]2[C@@H](CO)O1)NCCN1CCCCC1	-4.7
C[C@H](CO)N1C[C@H](C)[C@@H](CN(C)C(=O)NC2CCCCC2)Oc2ccc(NC(=O)Nc3cccc4ccccc34)cc2CC1=O	3.5
O=C(C[C@H]1CC[C@H]2[C@@H](COC[C@@H](O)CN2C(=O)Nc2ccc(F)cc2)O1)NCC1CC1	1.6
O=C(C[C@H]1C[C@H]2c3cc(NC(=O)CC4CC4)ccc3O[C@H]2[C@H](CO)O1)NCc1cccc(F)c1	-0.7
COCC#Cc1ccc([C@H]2[C@@H](CO)N3C(=O)CN(C(=O)CN4CCOCC4)C[C@@H]23)cc1	3.2
COCC#Cc1ccc([C@@H]2[C@H]3CN(C(=O)C4CCCC4)CC(=O)N3[C@H]2CO)cc1	11.9
C[C@@H]1CN([C@H](C)CO)C(=O)c2cccc(NC(=O)c3cnccn3)c2O[C@H]1CN(C)Cc1ccncc1	-3.0
CO[C@H]1CN(C)C(=O)c2ccc(NC(=O)Nc3cc(Cl)cc(Cl)c3)cc2OC[C@@H](C)NC[C@@H]1C	8.4
C[C@H](CO)N1C[C@H](C)[C@@H](CN(C)CC2CCCCC2)OCCCC[C@H](C)Oc2ccc(NC(=O)Nc3ccc(C(F)(F)F)cc3)cc2C1=O	-74.1
O=C(Nc1ccc(C(F)(F)F)cc1)N[C@H]1CC[C@H](CCNC(=O)c2ccccc2F)O[C@@H]1CO	7.1
COc1ccc(CN(C)C[C@@H]2Oc3c(NC(=O)Nc4ccc(C(F)(F)F)cc4)cccc3C(=O)N([C@@H](C)CO)C[C@H]2C)cc1	14.9
C[C@@H]1CCCCO[C@H](CN(C)CC2CCCCC2)[C@@H](C)CN([C@H](C)CO)C(=O)c2cc(NC(=O)Nc3ccc(C(F)(F)F)cc3)ccc2O1	-59.2
CO[C@@H]1CN(C)C(=O)c2cc(NC(=O)Nc3ccccc3)ccc2OC[C@@H](C)NC[C@@H]1C	0.1
C[C@H]1CCCCO[C@@H](CN(C)C(=O)C2CCCCC2)[C@@H](C)CN([C@@H](C)CO)C(=O)c2cc(NC(=O)Nc3ccccc3)ccc2O1	-16.4
COc1ccc(CN(C)C[C@H]2Oc3c(NC(=O)Nc4ccc(C(F)(F)F)cc4)cccc3C(=O)N([C@@H](C)CO)C[C@H]2C)cc1	-100.8*
C[C@@H]1CN([C@@H](C)CO)C(=O)c2cccc(NC(=O)Nc3ccc(C(F)(F)F)cc3)c2O[C@H]1CN(C)Cc1ccc(C(F)(F)F)cc1	18.5
CCNC(=O)C[C@H]1CC[C@@H]2[C@H](COC[C@H](O)CN2C(=O)Nc2ccc(C(F)(F)F)cc2)O1	-88.4*
C[C@@H]1CN([C@@H](C)CO)C(=O)c2cc(NC(=O)Nc3ccc(C(F)(F)F)cc3)ccc2O[C@@H](C)CCCCO[C@H]1CN(C)CC1CCCCC1	-106.6*
O=C(c1ccccc1F)N1CC(=O)N2[C@H](CO)[C@@H](c3ccc(-c4cccnc4)cc3)[C@@H]2C1	6.4
COc1cccc(-c2ccc3c(c2)O[C@H](CN(C)C(=O)C2CCCCC2)[C@@H](C)CN([C@H](C)CO)S3(=O)=O)c1	2.6
COc1ccc(C#Cc2ccc([C@@H]3[C@H](CO)N4CCCCN(C(=O)Nc5cccc(F)c5)C[C@@H]34)cc2)cc1	-84.8*
C[C@@H]1CCCCO[C@@H](CN(C)CC2CC2)[C@H](C)CN([C@@H](C)CO)C(=O)c2cc(NC(=O)Nc3ccc(C(F)(F)F)cc3)ccc2O1	4.4
CCCC#Cc1ccc([C@H]2[C@@H](CO)N3C(=O)CN(C(=O)c4cccnc4)C[C@@H]23)cc1	1.5
CCNC(=O)C[C@@H]1CC[C@@H]2[C@H](COC[C@H](O)CN2C(=O)Nc2cccc(OC)c2)O1	2.4
COc1ccc(-c2ccc3c(c2)[C@H]2[C@H](CCN2C(=O)c2ccccc2F)[C@H](CO)N3C)cc1	-11.8
CO[C@H]1CN(C)C(=O)c2cc(NC(=O)Nc3ccc(Cl)cc3)ccc2OC[C@H](C)NC[C@H]1C	-1.3
C[C@@H]1CCCCO[C@@H](CN(C)CC2CCCCC2)[C@@H](C)CN([C@@H](C)CO)C(=O)c2cc(NC(=O)Nc3ccc(C(F)(F)F)cc3)ccc2O1	-57.6
O=C(NCC[C@@H]1CC[C@@H](NC(=O)C2CC2)[C@@H](CO)O1)Nc1ccc(C(F)(F)F)cc1	-84.7*

High-throughput results from PubChem.
